Screening results deposited in PubChem BioAssay by National Center for Advancing Translational Sciences (NCATS).
RORg inh: ROR gamma (mouse) transcription inhibition; AID 2551; Potency, µM (highest dose often 53.6 µM), usual class: inhibitors; Drosophila S2 Gal4-RORgamma UAS-luciferase reporter, 20 h; hit rate 5.4% among 310,000; P51450; note: nearly all actives have a fitted effect of over 60% in size
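Compounds are pin-transferred onto Drosophila Schneider cells expressing a copper-inducible Gal4–ROR gamma transactivation domain fusion. After 1 hr, copper sulfate is added to 700 uM final; luciferase is read 20 hr later.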
TDP1 cell noCPT: qHTS for Inhibitors of human tyrosyl-DNA phosphodiesterase 1 (TDP1): qHTS in cells in absence of CPT; DT40 Tdp1-/- hTDP1 cells, no CPT, ATP luminescence, 48 h; Potency, µM (highest dose often 46.2 µM), actives largely listed as inhibitors; hit rate 15% among 420,000; AID 686978, 2013; note: nearly all actives have a fitted effect of over 55% in size
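Chicken DT40 Tdp1-/- cells stably complemented with human TDP1 were seeded at 400 cells/well with DMSO in place of 20 nM camptothecin. After compound pinning, cells grew at least 48 hr at 37 °C; viability read by CellTiter-Glo luminescence.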
12-LOX inh: inhibitors of human 12S-lipoxygenase ALOX12; P18054; purified 12hLO, xylenol orange hydroperoxide absorbance; Potency, µM (doses to about 108 µM), most hits filed as inhibitors; hit rate 1.1% among 580,000; AID 1671190
Target sequence (P18054 whole entry, looked up): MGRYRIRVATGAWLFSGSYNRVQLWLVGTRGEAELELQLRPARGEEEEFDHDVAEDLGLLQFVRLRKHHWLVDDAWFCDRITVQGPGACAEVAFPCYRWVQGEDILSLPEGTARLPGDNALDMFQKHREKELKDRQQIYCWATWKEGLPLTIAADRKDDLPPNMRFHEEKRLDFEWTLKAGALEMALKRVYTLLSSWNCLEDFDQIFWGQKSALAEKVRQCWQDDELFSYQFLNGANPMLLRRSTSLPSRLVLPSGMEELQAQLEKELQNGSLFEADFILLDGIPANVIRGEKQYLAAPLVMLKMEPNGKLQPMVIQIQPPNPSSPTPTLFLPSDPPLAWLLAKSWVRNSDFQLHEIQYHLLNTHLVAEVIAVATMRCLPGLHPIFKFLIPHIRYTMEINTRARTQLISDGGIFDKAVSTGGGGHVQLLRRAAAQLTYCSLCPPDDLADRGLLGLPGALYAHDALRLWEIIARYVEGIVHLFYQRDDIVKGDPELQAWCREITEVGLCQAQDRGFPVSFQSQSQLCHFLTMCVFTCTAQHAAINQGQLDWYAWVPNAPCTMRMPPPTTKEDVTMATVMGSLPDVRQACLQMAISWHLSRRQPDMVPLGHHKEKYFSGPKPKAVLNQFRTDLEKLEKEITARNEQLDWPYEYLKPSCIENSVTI
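Hydroperoxide product was detected by ferrous iron/xylenol orange as the 573 to 405 nm absorbance ratio. Arachidonic acid at 40 uM (final) was turned over for 30 min at room temperature by 150 nM human 12hLO, pH 7.0 Hepes buffer, after 15 min compound preincubation.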
ELG1 repair inh: inhibitors of ELG1-dependent DNA repair in HEK293T cells; HEK293T ELG1-luciferase reporter, luminescence, 16 h; DNA damage induced by 5-fluorouridine; Potency, µM (titrated, usually from 46.1 µM), hits mostly inhibitors; hit rate 2.3% among 330,000; AID 504467; note: nearly all actives have a fitted effect of over 55% in size
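Quantitative HTS, concentration-response format. 2,000 cells/well co-treated with 5-fluorouridine and compound, 16 hr in 5% CO2 at 37 °C; ONE-Glo luminescence read after 30 min.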
VP16 counter: Gal4-VP16 reporter inhibition counter-screen | Potency, µM (doses to about 53.6 µM), most hits filed as inhibitors | hit rate 3.5% among 310,000 | Drosophila S2 Gal4-VP16 UAS-luciferase, luminescence, 20 h;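 note: Gal4-VP16 expression switched on by copper sulfate through the metallothionein promoter; nearly all actives have a fitted effect of over 50% in size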
TDP1 cell CPT: DT40-hTDP1 cell growth loss with CPT | chicken DT40 Tdp1-/-;hTDP1 cells + 20 nM CPT, ATP luminescence, 48 h | Potency, µM (top dose mostly 46.2 µM), usual class: inhibitors | hit rate 12% among 420,000; note: nearly all actives have a fitted effect of over 55% in size
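Chicken DT40 Tdp1-/- cells stably complemented with human TDP1 were seeded at 400 cells/well in medium containing 20 nM camptothecin, exposed to pin-transferred compounds, and grown at 37 °C for at least 48 hr. Viability was read as ATP luminescence.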
A number is an active result; [ ] = dose if it differs, or a comment. The list is not random: actives were taken first. Their share in the collection is about 15%. Calls come from the whole dose curve; as a rule, active = well fitted curve in the direction sought with a large enough effect; inconclusive = small, poorly fitted or top-dose-only effect, or another doubt; inactive = no such curve, though single readings can be large; an effect the other way counts as inactive or inconclusive.

Results for Cc1ccccc1CNC(=O)c1ccc(Cn2c(SCc3cccc(F)c3)nc3cccnc32)cc1 ?
TDP1 cell noCPT: 15µM; 12-LOX inh: inactive; TDP1 cell CPT: 15µM

How did CC(=O)c1ccc(OCc2ccc(C(=O)c3ccccc3)cc2)cc1 do in these assays?
RORg inh: inconclusive; TDP1 cell noCPT: 8.2µM; 12-LOX inh: inactive; ELG1 repair inh: inactive; VP16 counter: inconclusive; TDP1 cell CPT: 10µM

Results for CCOCCCNC(=S)Nc1cc(C)cc(C)c1 ?
RORg inh: 6.3µM; TDP1 cell noCPT: inactive; 12-LOX inh: inactive; ELG1 repair inh: inactive; VP16 counter: 10µM; TDP1 cell CPT: inactive

What do the screens show for `COc1ccc(C2=NOC(C(=O)Nc3ccc(OC(F)(F)F)cc3)C2)cc1` (stereo not given)?
12-LOX inh: inactive

What do the screens show for `CCOC(=O)C1(Cc2cccc(OC)c2)CCCN(C(=O)CSc2ccncc2)C1` (stereo not given)?
12-LOX inh: inactive

What do the screens show for `Cc1ccc(NC(=O)CCc2cc(C(C)(C)C)c(O)c(C(C)(C)C)c2)cc1`?
12-LOX inh: inactive

How did COc1ccc2ccccc2c1/C=N/NC(=S)NCCN1CCOCC1 do in these assays?
RORg inh: 4.5µM; TDP1 cell noCPT: inactive; 12-LOX inh: inactive; ELG1 repair inh: inconclusive; VP16 counter: 4.5µM; TDP1 cell CPT: 16µM

What do the screens show for `O=C(Nc1ccc(Cc2ccncc2)cc1)c1ccc([N+](=O)[O-])o1`?
TDP1 cell noCPT: inconclusive; 12-LOX inh: inactive; ELG1 repair inh: inactive; TDP1 cell CPT: inconclusive

How did CCOP(=O)(OCC)C(NC(C)=O)C(=O)c1ccccc1 (stereo not given) do in these assays?
RORg inh: inactive; TDP1 cell noCPT: 3.7µM; 12-LOX inh: inactive; ELG1 repair inh: inactive; VP16 counter: inactive; TDP1 cell CPT: inactive

How did Cc1ccccc1NC(=O)c1ccc2ccccc2n1 do in these assays?
12-LOX inh: inactive

What do the screens show for `CS(=O)(=O)c1ccc(NCCc2ccc(S(N)(=O)=O)cc2)c([N+](=O)[O-])c1`?
RORg inh: inactive; TDP1 cell noCPT: inconclusive; 12-LOX inh: inactive; ELG1 repair inh: inactive; VP16 counter: inactive; TDP1 cell CPT: inconclusive

Results for O=C(c1ccco1)N1CCC2CC1c1c(Cl)cccc12 (stereo not given) ?
TDP1 cell noCPT: inconclusive; 12-LOX inh: inactive; TDP1 cell CPT: inconclusive

Results for CCOC(=O)c1ccc(Nc2nn3c(=O)c4ccccc4nc3s2)cc1 ?
TDP1 cell noCPT: inactive; 12-LOX inh: inactive; TDP1 cell CPT: inactive

How did O=C(C[C@H]1C/C=C\CC[C@H](Cc2ccc(F)cc2)C(=O)O[C@@H](c2ccccc2)CNC1=O)N[C@@H](CO)Cc1ccccc1 do in these assays?
TDP1 cell noCPT: inconclusive; 12-LOX inh: inactive; ELG1 repair inh: 9.2µM; TDP1 cell CPT: inconclusive

What do the screens show for `Cn1ccnc1C(=O)c1cc(SCC(=O)NCc2ccccc2)nc2ccccc12`?
RORg inh: inactive; TDP1 cell noCPT: 5.2µM; 12-LOX inh: inactive; ELG1 repair inh: 8.2µM; VP16 counter: inactive; TDP1 cell CPT: 6.5µM

What do the screens show for `CN(C(=O)c1cccc(NC(=O)Cc2ccc(NC(=O)C3CCN(C(=O)c4ccccc4)CC3)cc2)c1)C1CCC1`?
TDP1 cell noCPT: inactive; 12-LOX inh: inactive; TDP1 cell CPT: inconclusive

Results for COc1ccccc1C(C)NCC(=O)c1c(C)[nH]c2ccccc12 (stereo not given) ?
TDP1 cell noCPT: 18µM; TDP1 cell CPT: 11µM

Results for COc1ccccc1C(=O)NC(CCSC)C(=O)NNC(=O)c1ccccc1O (stereo not given) ?
TDP1 cell noCPT: 29µM; 12-LOX inh: inconclusive; ELG1 repair inh: inactive; TDP1 cell CPT: inconclusive

How did Cc1ccc(NC(=O)c2cc(F)ccc2Br)nc1 do in these assays?
12-LOX inh: inactive

Results for COc1cc(OC)cc(-c2nnc3n2N=C(c2ccc(OC)cc2OC)CS3)c1 ?
RORg inh: inconclusive; VP16 counter: inactive

Results for COc1ccc2[nH]cc(CCNc3ccnc(-c4cccc(NS(C)(=O)=O)c4)n3)c2c1 ?
RORg inh: inactive; TDP1 cell noCPT: 10µM; 12-LOX inh: 40µM; VP16 counter: inactive; TDP1 cell CPT: inconclusive

Results for COc1ccc(CCNC(=O)Cn2c(-c3nonc3N)nc3ccccc32)cc1OC ?
RORg inh: inactive; TDP1 cell noCPT: inconclusive; 12-LOX inh: inactive; ELG1 repair inh: inconclusive; VP16 counter: inactive; TDP1 cell CPT: inactive

Results for CN1c2cc(C(=O)NCc3cccs3)ccc2C(=O)N2CCCC21 (stereo not given) ?
12-LOX inh: inactive

How did COC(=O)c1sc(NC(=O)COC(=O)c2ccc3c(c2)NC(=O)CS3)c(C(=O)OC)c1C do in these assays?
12-LOX inh: inactive

What do the screens show for `CCn1c(O)c(N=NC2=NC(=O)CS2)c2ccccc21`?
RORg inh: 10µM; TDP1 cell noCPT: inactive; 12-LOX inh: inactive; ELG1 repair inh: inconclusive; VP16 counter: inconclusive; TDP1 cell CPT: inactive

Results for CCOc1ccc(-n2cc(C(=O)N3CCC(C)CC3)c3cc(OC)c(OC)cc3c2=O)cc1 ?
RORg inh: inconclusive; TDP1 cell noCPT: 15µM; 12-LOX inh: inactive; ELG1 repair inh: inactive; VP16 counter: inactive; TDP1 cell CPT: 16µM

How did COc1ccc(NC(=O)N2CCC3(CC2)CC(OCC2CC2)CCO3)cc1 (stereo not given) do in these assays?
12-LOX inh: inactive

What do the screens show for `CC[C@@]1(c2ccccc2OC)C(=O)N(C(=O)OC)N1C(=O)OC`?
RORg inh: inactive; TDP1 cell noCPT: inconclusive; ELG1 repair inh: inactive; VP16 counter: inactive; TDP1 cell CPT: inconclusive

How did COc1cc(CN2CCN(CCCc3ccccc3)C(CCO)C2)cc(OC)c1O (stereo not given) do in these assays?
RORg inh: inactive; TDP1 cell noCPT: 6.5µM; 12-LOX inh: inconclusive; ELG1 repair inh: inactive; VP16 counter: inconclusive; TDP1 cell CPT: 6.5µM
